Data as given in PubChem BioAssay AID602438 (Sanford-Burnham Center for Chemical Genomics, 2012).
Hit rate of the full screen: of about 360,000 compounds, about 3,100 (0.86%) were called active. Shown is part of a subset that was picked to be rich in actives. Values without a mark were called inactive.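 Rule for the calls: active = inhibition or corrected inhibition above about 18%, plus a signal ratio from 0.5 to 1.5 (limit read from the data, passing the limit was not always enough); inactive = the rest.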

What follows are molecules tested against Neuropilin-1 (Homo sapiens) (UniProt O14786) (assay: modulators of CendR peptide binding to NRP-1, primary screen, biochemical, fluorescence polarization, uHTS (AID 602438)). Conditions: FAM-RPARPAR peptide binding to NRP-1, fluorescence polarization; at 25 µM; hits give high values.
Sequence of Neuropilin-1 (Homo sapiens) (O14786 whole entry, looked up): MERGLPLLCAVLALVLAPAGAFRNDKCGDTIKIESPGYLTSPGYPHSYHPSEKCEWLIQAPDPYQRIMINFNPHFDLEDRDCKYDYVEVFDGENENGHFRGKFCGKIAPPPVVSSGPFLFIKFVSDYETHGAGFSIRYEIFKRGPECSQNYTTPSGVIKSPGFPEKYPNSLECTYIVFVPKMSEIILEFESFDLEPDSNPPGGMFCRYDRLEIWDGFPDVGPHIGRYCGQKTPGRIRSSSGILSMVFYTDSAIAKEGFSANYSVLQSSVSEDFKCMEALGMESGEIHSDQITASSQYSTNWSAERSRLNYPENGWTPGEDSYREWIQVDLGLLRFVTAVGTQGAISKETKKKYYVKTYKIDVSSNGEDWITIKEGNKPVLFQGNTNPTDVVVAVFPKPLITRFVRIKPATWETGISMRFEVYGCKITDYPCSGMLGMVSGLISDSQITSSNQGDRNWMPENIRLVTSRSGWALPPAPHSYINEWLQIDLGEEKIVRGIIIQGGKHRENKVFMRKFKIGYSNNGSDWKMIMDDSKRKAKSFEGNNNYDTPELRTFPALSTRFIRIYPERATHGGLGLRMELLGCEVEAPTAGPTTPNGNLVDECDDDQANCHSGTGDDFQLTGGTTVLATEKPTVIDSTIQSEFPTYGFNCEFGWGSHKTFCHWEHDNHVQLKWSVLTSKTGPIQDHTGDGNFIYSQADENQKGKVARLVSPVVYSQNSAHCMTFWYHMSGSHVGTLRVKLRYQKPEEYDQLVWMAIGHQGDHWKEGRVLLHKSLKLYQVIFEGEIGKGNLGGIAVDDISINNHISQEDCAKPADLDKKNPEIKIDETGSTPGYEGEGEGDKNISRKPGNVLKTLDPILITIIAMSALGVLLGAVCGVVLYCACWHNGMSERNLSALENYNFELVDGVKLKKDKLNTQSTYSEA

SMILES | inhibition
Cc1noc(C)c1CSc1nc2cc(S(=O)(=O)N3CCOCC3)ccc2o1 | 21.4% (active)
O=[N+]([O-])c1ccc(CN2CC(N3CCC(c4ccccc4)CC3)CS2(=O)=O)cc1 (stereo not given) | 11.5%
C=CCOc1nc2c(c(=O)n(C)c(=O)n2C)n1Cc1ccc(Cl)cc1Cl | 7.1%
Cc1ccc(C)c(N(CC(=O)NCc2ccco2)C(=O)CCC(=O)Nc2ccccn2)c1 | -4.5%
Cc1ccc(CC2CC(=O)N(c3nc(C)cc(C)n3)C2=O)cc1 (stereo not given) | 13.2%
CCOC(=O)[C@]12CCC=C1N(Cc1ccccc1)C(=O)[C@H](CC(=O)N1CCCC1)C2 | -23.1%
Cc1ccc(S(=O)(=O)NNC(=O)/C=C/c2cccc(F)c2)cc1 | 20.7% (active)
O=C(O)c1ccc(NC(=O)c2ccc(COc3ccc(Cl)cc3)o2)cc1 | -6.7%
COc1cc2c(C(=O)O)c(C)n(C)c2c2ccccc12 | -42.6%
COC(=O)c1cc(NC(=O)CN2CCC(C(N)=O)(N3CCCCC3)CC2)cc(C(=O)OC)c1 | 20.2% (active)
CCOC(=O)N1CCN(C(=O)Cc2ccc(-n3c(=S)[nH]c4ccccc4c3=O)cc2)CC1 | 2.6%
CC1CC(C)CN(S(=O)(=O)c2ccc(C(=O)NN3CCOCC3)cc2)C1 (stereo not given) | -2.9%
COc1ccc(CN2CCCC(N3CCc4ccccc4C3)C2)c(O)c1 (stereo not given) | 5%
CCN(Cc1ccncc1)C(=O)CCc1ccccc1 | 9.5%
O=C(O)c1ccccc1N=N/C(=N/Nc1cc(S(=O)(=O)O)ccc1O)c1ccccc1 | 41.5% (active)
CCOC(=O)[C@@H]1[C@H]2COc3cc(OC)ccc3[C@@H]2N2C(=O)N(c3cccc(C)c3)C(=O)[C@@]12C | 4.4%
CCCNC(=O)c1onc(CSc2ccc(F)cc2)c1C(=O)NC(C)C | 5.5%
CCOc1c2ccc(C(=O)NC3CCCc4ccccc43)cc2nn1CC (stereo not given) | 22.9% (active)
COc1ccc(Cl)cc1NC(=O)C(C)N1CCc2ccccc21 (stereo not given) | 23.1% (active)
Cn1nnnc1NCc1ccc(Cl)c(Cl)c1 | 12.8%
CN(C)CCCNC(=O)c1cc(C(=O)Cc2ccc(Cl)cc2)c[nH]1 | 3.7%
CC(C)C(C(=O)NCc1ccco1)N(CC1CCCO1)C(=O)CNS(=O)(=O)c1ccc(F)cc1 (stereo not given) | 15.8%
Cc1cccc(C)c1NC(=O)CS(=O)CC(=O)N1CCN(c2ccccc2)CC1 (stereo not given) | 16%
COC(=O)c1cc(OCC(=O)NC2CCCc3ccccc32)cc(C(=O)OC)c1 (stereo not given) | 11.6%
N#Cc1cccc(CSc2ncnc(N)n2)c1 | 12.4%
CCc1[nH]nc(C(=O)N2CCCC(CNS(=O)(=O)c3cccs3)C2)c1C (stereo not given) | 3.8%
Cc1ccc(Nc2nnc(SC(C)C(=O)NC3CC3)s2)cc1 (stereo not given) | -8.1%
CSc1nnnn1-c1c(C)cc(C)cc1C | 9.3%

SMILES | inhibition
O=C(NCCN1CCOCC1)c1ccccc1N1C(=O)[C@@H]2Cc3c([nH]c4ccccc34)C(c3cccc(Cl)c3)N2C1=O (stereo not given in full) | -5.5%
COc1c(O)ccc2c1CN1CCc3cc4c(cc3C1C2)OCO4 (stereo not given) | 30% (active)
CC(OC(=O)c1cccnc1Cl)C(=O)NC1CCCCC1 (stereo not given) | 0.1%
CCOC(=O)c1c(C)nn(-c2ncccc2NC(=O)CCC(=O)O)c1C | 21.7%
CN1CCCc2cc(C#N)c(=O)[nH]c21 | 4.8%
COc1ccc(CN2C(CC(=O)Nc3cccnc3)c3ccc(C(F)(F)F)cc3S2(=O)=O)cc1 (stereo not given) | 0.3%
Cc1cccc(C)c1NC(=O)C1(N(C(=O)c2ccccn2)c2ccc(O)cc2)CCCCC1 | -2.4%
Cc1cc(=O)[nH]c(SCc2ccc(Cl)cc2)n1 | 21.5%
CCOC(=O)C1=CC[C@@H](c2ccccc2)N(S(=O)(=O)c2ccc(C)cc2)[C@H]1c1cccc(OC)c1 | 26% (active)
O=C(CSc1nnc2n1CCCN2)c1ccccc1 | -7.7%
Cc1ccc(-c2nc(C)sc2CC(=O)OCC(=O)Nc2c(F)cccc2F)cc1 | 24.9% (active)
O=C(NCCCc1ccccc1)C1CCC(=O)N(CCc2ccc(Cl)cc2)C1 (stereo not given) | 8.8%
Cc1cc(C)cc(N(CC(=O)N2CC=C(c3ccccc3)CC2)S(=O)(=O)c2c(C)noc2C)c1 | -1.1%
CCOC(=O)N1CCN(C(=O)CNC(=O)Cc2ccc(Cl)cc2)CC1 | 24.6% (active)
O=C(Cn1ncc2c3ccccc3n(Cc3ccccc3)c2c1=O)NCCCN1CCOCC1 | 8.8%
COCCOC(=O)C1=C(C)Nc2nc(C)nn2C1c1ccccc1 (stereo not given) | 36.8% (active)
COc1ccccc1C(=O)COC(=O)CSCC(=O)Nc1cc(C)on1 | -0.2%
CCOC(=O)c1[nH]c2ccc(C)cc2c1N=C(C)N(C)C | 28.1% (active)
Cc1nnc(CN(C)Cc2cn[nH]c2-c2ccc(-c3ccccc3)cc2)o1 | -2.9%
CN(C)CCOC(=O)C(c1ccccc1)C1(O)CCCC1 (stereo not given) | 5.3%
Cc1ccc(CN2CCCOCCS2(=O)=O)cc1 | 4%
CCN1C(=S)N[C@@H](CCc2ccccc2)[C@H](C(=O)OC)[C@H]1C | 10.2%
Cc1cc(C)c(S(=O)(=O)N2C=CC(C(F)(F)F)=NCC2)c(C)c1 | 3.5%
CCCCCNC(=O)c1cccnc1SCC(=O)Nc1ccccc1OC | -0.3%
Cn1cccc1C1(C(F)(F)F)NCCNC1=O (stereo not given) | -1.4%
Cc1cccc(NS(=O)(=O)c2cc(Cl)ccc2Cl)n1 | 7.9%
Cc1nc2c(-c3ccc(F)cc3)c(C)nn2c(C)c1CCC(=O)N1CCN(c2ccccn2)CC1 | -14.2%
